From the supplement of paper PMC6555819 come the findings set out here.

What all share (test): PBM binding z-score (relative to random genomic background probes); higher = stronger binding; sequences stand for … in GC…GCGATTGACAGCGTAGAATGAAGG
Assay [1] relates to FXR:RXRa (NR concentration 270 nM, RXRa partner concentration 90 nM). The procedure, abridged: (§1)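 For binding z-scores, the reference was random background probes on custom Agilent 4×180K protein-binding microarrays. These arrays were incubated 1 h with ligand-free nuclear receptor dimers in PBS pH 7.4, 2% milk, 0.02% Triton X-100, 1 mM DTT, 0.2 mg/mL BSA and 0.4 mg/ml salmon testes DNA. Fluorescence was scanned after antibody detection of each partner (one per run) and regression-normalized.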

For assay [2], the system named is LXRa:RXRa (NR concentration 270 nM, RXRa partner concentration 90 nM). The procedure, abridged:
as §1

In assay [3] the test system is LXRa homodimer (NR concentration 270 nM). The procedure, abridged: as §1
The subject of assay [4] is LXRb:RXRa (NR concentration 270 nM, RXRa partner concentration 90 nM). The procedure, abridged: as §1
The subject of assay [5] is LXRb homodimer (NR concentration 270 nM). The procedure, abridged:
as §1

Assay [6] deals with PPARa:RXRa (NR concentration 270 nM, RXRa partner concentration 90 nM). Summed up:
as §1

Assay [7] concerns PPARg:RXRa (NR concentration 180 nM, RXRa partner concentration 90 nM). The procedure, abridged: as §1
For assay [8], the system named is PPARg:RXRa 270nM:90nM, anti-RXR (NR concentration 270 nM, RXRa partner concentration 90 nM). The procedure, abridged: as §1
In assay [9] the test system is PPARg:RXRa 30nM:10nM, anti-RXR (NR concentration 30 nM, RXRa partner concentration 10 nM). Summed up:
as §1

Assay [10] concerns PPARg:RXRa 90nM:30nM, anti-RXR (NR concentration 90 nM, RXRa partner concentration 30 nM). Summed up:
as §1

Assay [11] has as its system PPARg:RXRa DBDmut IVT, anti-RXR (DBD mutation: RXRa K156A/R161A, NR concentration 270 nM, RXRa partner concentration 90 nM). Summed up:
as §1

Assay [12] concerns PPARg:RXRa IVT, anti-PPARg (NR concentration 270 nM, RXRa partner concentration 90 nM). The procedure, abridged: as §1
Assay [13] relates to PPARg DBDmut:RXRa IVT, anti-PPARg (DBD mutation: PPARg1 K132A/R137A, NR concentration 270 nM, RXRa partner concentration 90 nM). Summed up:
as §1

Assay [14] relates to PPARg DBDmut IVT, anti-PPARg (DBD mutation: PPARg1 K132A/R137A, NR concentration 270 nM). The procedure, abridged: as §1
Assay [15] deals with PPARg homodimer (NR concentration 180 nM). The procedure, abridged:
as §1

Assay [16] has as its system PXR:RXRa (NR concentration 270 nM, RXRa partner concentration 90 nM). The procedure, abridged: as §1
Assay [17] deals with PXR homodimer (NR concentration 270 nM). Summed up:
as §1

Assay [18] concerns RARa:RXR (NR concentration 270 nM, RXRa partner concentration 90 nM). The procedure, abridged:
as §1

Assay [19] has as its system RARa homodimer (NR concentration 270 nM). Summed up:
as §1

In assay [20] the test system is RARb:RXRa (NR concentration 270 nM, RXRa partner concentration 90 nM). Summed up: as §1

As to TCATATAGCTAAACAGGTGAAAGTCCGTAAGTTA, the PBM binding z-score in [1] was -0.237; in assay [2], -0.00497; in assay [3], -0.0906; in [4], 0.338; in [5], -0.588; in assay [6] it was 1.08. In addition, the PBM binding z-score in [7] was determined as 0.667; in assay [8] it was 1.92; in assay [9] it was 2.64; in assay [10] it was 2.23; in [11], 1.46; in [12], 0.758. Besides, the PBM binding z-score in assay [13] is -0.631; in assay [14] it was 0.119; in assay [15], 0.0802; in [16] it was 0.228; in [17], -0.231; in assay [18], 0.404. In addition, the PBM binding z-score in assay [19] was found to be 0.0178; in assay [20] it was 0.215.

On to CGAAGGAGGGCATGAGTTGATAGCAAATGCCGAT, for which the PBM binding z-score in [1] is -0.0276; in assay [2], -0.0888; in assay [3] it was -0.504; in assay [4], -0.073; in assay [5], -0.785; in assay [6] it was 0.988. The PBM binding z-score in assay [7] worked out at 1.13; in assay [8], 1.1; in assay [9], 0.326; in assay [10], 0.97; in assay [11], 2.57; in assay [12], 2.1. The PBM binding z-score in assay [13] was 0.0677; in [14] it was -0.445; in [15], 0.352; in [16] it was 0.02; in assay [17], -0.165; in assay [18] it was 0.152. Also, the PBM binding z-score in [19] was -0.898; in assay [20], 1.53.

On to CAAACTAGGTCACGATAGGTCAAAGTCGAATGAC, for which the PBM binding z-score in [1] worked out at 5.83; in assay [2], 8.21; in assay [3], 5.31; in assay [4], 6.9; in [5], 1.01; in assay [6] it was 6.14. Also, the PBM binding z-score in assay [7] was 9.76; in [8], 7.74; in [9] it was 6.05; in [10] it was 7.79; in assay [11], 8.73; in [12] it was 9.21. Besides, the PBM binding z-score worked out at 3.89 in assay [13]; 2.14 in [14]; 4.63 in assay [15]; 5.42 in [16]; 0.73 in [17]; 5.95 in [18]. In addition, the PBM binding z-score in assay [19] was 1.74; in [20], 4.88.

For the sequence CCTAGTAGGTCAGGAGGTCACACACCGGATATGA, the PBM binding z-score in assay [1] was found to be 5.48; in assay [2], 4.97; in assay [3], 2.62; in assay [4], 4.41; in assay [5], 0.811; in assay [6], 5.81. The PBM binding z-score in assay [7] was found to be 9.01; in [8] it was 7.34; in assay [9], 6.14; in assay [10], 7.5; in assay [11], 7.03; in assay [12], 7.47. The PBM binding z-score in [13] was found to be 1.73; in [14], 1.02; in [15], 4.99; in assay [16] it was 4.94; in assay [17] it was 1.33; in [18], 6.63. The figures for the PBM binding z-score in [19] and in [20] were 3.21 and 4.72, respectively.

In the case of CCGACTGAGGCAAGGTTACCATAACGCACAGCCA, the PBM binding z-score in [1] was 0.169; in assay [2], 0.738; in assay [3], -0.295; in assay [4] it was 0.593; in [5], -0.805; in assay [6], 0.985. Besides, the PBM binding z-score is 0.898 in [7]; 0.236 in assay [8]; -0.466 in assay [9]; 0.134 in assay [10]; -0.0464 in assay [11]; -0.0439 in [12]. The PBM binding z-score in assay [13] is -0.139; in assay [14], -0.814; in [15], 0.4; in assay [16] it was 0.18; in [17], -0.0704; in assay [18], 0.645. In addition, the figures for the PBM binding z-score in assay [19] and in [20] were 0.194 and 0.904, respectively.

Consider ACTATTAGTTGAGACGAGGGCACCCGATAGGTTG, for which the PBM binding z-score in [1] was 0.0849; in assay [2], 0.0854; in assay [3], -0.0764; in [4], 0.0614; in assay [5], 0.318; in assay [6], 0.202. In addition, the PBM binding z-score was 0.813 in [7]; 0.197 in [8]; 0.108 in assay [9]; 0.163 in assay [10]; -0.207 in assay [11]; 0.476 in assay [12]. The PBM binding z-score was 0.77 in assay [13]; 0.797 in assay [14]; -0.607 in [15]; 1.33 in assay [16]; 0.328 in assay [17]; 1.2 in [18]. Further, the PBM binding z-score turned out to be 0.511 in assay [19] and 0.966 in assay [20].

Take TCTTGTAGATGAAAGGTTAAGAAAGCCGAAGCCT: the PBM binding z-score in assay [1] stood at 1.26; in assay [2], 1.83; in assay [3], 0.275; in assay [4] it was 1.67; in assay [5], 0.361; in [6], 3.62. Moreover, the PBM binding z-score in assay [7] is 5.98; in [8], 6.86; in [9], 6.79; in assay [10], 7.44; in assay [11], 2.04; in assay [12], 2.16. Moreover, the PBM binding z-score in [13] amounted to 0.389; in assay [14], 0.195; in [15], 0.811; in assay [16], 1.29; in assay [17], 0.117; in assay [18], 2.05. The PBM binding z-score in assay [19] was found to be 0.435; in assay [20], 1.73.
